PubChem BioAssay AID540356 (Broad Institute, 2011)
Out of some 2,500 compounds screened, about 360 (14%) were called active.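 The calls were made as follows: active = signal-lowering compounds whose fitted half-maximal concentration AC50 is no higher than ten times their top tested concentration; inconclusive = flat curve with 30 to 70% inhibition, or poor fit; inactive = flat within 30%, signal increase, or AC50 above limit.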 These entries were drawn from the full list.

Experiment: non-specific inhibitors of H2O2 luminol chemiluminescence – biochemical, luminescence, no ALR or DTT, cherry-pick, artefact control for ALR inhibitor project, dose response (AID 540356);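 as to activity change, negative = inhibition: 0% = median of neutral control wells and -100% = median of quercitin 100 µM wells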
Settings: HRP/H2O2 luminol luminescence counterscreen; series mostly up to 10 µM; activity change, negative = inhibition: at the top concentration

SMILES	activity change, negative = inhibition	AC50
COc1ccccc1C(=O)NCCN1CCN(c2ccccc2)CC1	-0.099% (inactive)	–
Cc1nc(C)c(/C(O)=C\c2nc3ccc([N+](=O)[O-])cc3oc2=O)o1	-6.55% (inactive)	–
COc1ccc(N2CCN(C(=O)CCNS(=O)(=O)c3ccccc3)CC2)cc1	-0.005% (inactive)	–
Fc1ccc(CN2C3=NCCN3c3ccccc32)cc1	-0.206% (inactive)	–
CC(=O)Nc1ccc(S(=O)(=O)Nc2ccc(Nc3ccccc3)cc2)cc1	-7.75% (inactive)	–
Oc1c(Cl)cc(Cl)cc1CNc1ccc(Br)cn1	-1.14% (inactive)	–
NC(=O)c1ccc(CSc2nc3ccccc3s2)cc1	2.17% (inactive)	–
Oc1ccc(C2CNCCc3c2cc(O)c(O)c3Cl)cc1 (stereo not drawn)	–	5.92 µM (active)
Cc1cccnc1Nc1nc(-c2ccc(O)cc2O)cs1	-5.97% (inactive)	–
Cc1ccc(Sc2ccc(S(=O)(=O)Nc3ccc(C(=O)O)cc3)cc2)cc1C	-7.49% (inactive)	–
COc1cc(/C=N/NC(=O)CCN2CCCCC2)ccc1O	–	8.16 µM (active)
O=c1[nH]c(/C=C\c2cccc(Cl)c2)nc(O)c1[N+](=O)[O-]	2.32% (inactive)	–
Cn1c(C2CCCCC2)nc2cc(N)ccc21	-6.46% (inactive)	–
CN(C)S(=O)(=O)c1cccc(-c2cn3cccnc3n2)c1	-0.689% (inactive)	–
COc1cc(/C=N/Nc2nc(=O)[nH]nc2C)ccc1O	-6.83% (inactive)	–
O=C(CN1CCN(c2ccccc2)CC1)Nc1ccccc1Cl	-0.658% (inactive)	–
O=C(Nc1nnc(-c2cccnc2)o1)c1cccc([N+](=O)[O-])c1	2.15% (inactive)	–
COc1ccc(NC2CCCN(C(=O)c3cn(C)c4ccccc34)C2)cc1 (stereo not drawn)	-14.7% (inactive)	–
Cc1ccc(NC2CCCN(C(=O)CCc3scnc3C)C2)cc1C (stereo not drawn)	-3.85% (inactive)	–
O=C(NN=C1CCC(=NNC(=O)c2cccnc2)CC1)c1cccnc1	–	8.24 µM (active)
CN(C)c1cccc(C(=O)NCc2ccccc2)c1	2.16% (inactive)	–
Oc1cc2c(cc1O)C(c1ccccc1)CNCC2 (stereo not drawn)	–	4.68 µM (active)
COc1ccc(N2CCN(CC(=O)Nc3ccc(C)c(C)c3)CC2)cc1	-1.61% (inactive)	–
COc1cc(C(=S)N(C)C)ccc1O	-16.8% (inactive)	–

SMILES	activity change, negative = inhibition	AC50
COc1ccc(CNc2cc(C)ccc2C)c(OC)c1OC	-0.348% (inactive)	–
COc1ccc(N2C(=O)CSC2c2ccc([N+](=O)[O-])cc2)cc1 (stereo not drawn)	0.574% (inactive)	–
O=C1CCC(=O)N1CNc1ccc(Oc2ccccc2)cc1	0.862% (inactive)	–
COc1cc(/C=N/NC(=O)C2C3CCCCC32C)cc(Br)c1O (stereo not drawn)	-9.25% (inactive)	–
O=C1NC(=O)/C(=C\c2ccc(O)cc2O)S1	–	7.54 µM (active)
COc1cc(/C=N/NC(=O)c2nc3ccccn3c2C)cc(OC)c1O	-5.24% (inactive)	–
CN1CC(=O)N(CC(=O)Nc2ccc(SC(F)F)cc2)C1=O	0.156% (inactive)	–
CC(=O)N1CC[n+]2c(-c3ccc(Cl)cc3)csc21	-1.68% (inactive)	–
O=C(NNc1ccc(O)cc1)c1ccc(Br)cc1	–	9.05 µM (active)
Oc1ccc(O)c(-c2cnns2)c1	–	5.54 µM (active)
Cc1ccc(S(=O)(=O)Nc2cc(C)c(O)cc2C)cc1	-3.78% (inactive)	–
CC(C)c1ccc(NC2CCCN(C(=O)CCCn3cncn3)C2)cc1 (stereo not drawn)	-0.691% (inactive)	–
COc1cc(-c2nc(=S)[nH][nH]2)cc(OC)c1OC	–	3.9 µM (active)
CCCCN(C)S(=O)(=O)c1ccc(C(=O)Nc2nnc(-c3ccco3)o2)cc1	-1.54% (inactive)	–
COc1cc(/C=N/NC(=O)c2cc(-c3ccc4c(c3)OCO4)n[nH]2)ccc1O	-3.44% (inactive)	–
COc1cccc(OC)c1C(=O)N1CCN=C1SCc1cccnc1	0.71% (inactive)	–
CCN(CC)c1ccc(NC(=O)c2ccc(Br)o2)cc1	–	> 10 µM (inactive)
COc1ccc(-c2n[nH]c(=S)n2Cc2ccco2)cc1	-2.38% (inactive)	–
CCN(CC)c1ccc(/C=N\NC(N)=O)cc1	-3.71% (inactive)	–
c1ccc(-c2cc(N3CCCCCC3)n[nH]2)cc1	-2.05% (inactive)	–
C/C(=C\c1ccc(N)cc1)c1nc2ccccc2[nH]1	–	6.64 µM (active)
O=C(NCCCN1CCCC1)c1ccc2c(Cl)c3c(nc2c1)CCCC3	-1.03% (inactive)	–
CN(CCCNC(=O)c1cccc(N2CCCC2=O)c1)c1ccccc1	-1.85% (inactive)	–
COc1ccc(CC(=O)N2CCN=C2SCc2ccc([N+](=O)[O-])cc2)cc1	-0.324% (inactive)	–

SMILES	activity change, negative = inhibition	AC50
CCc1[nH]nc(C(=O)N2CCCC(Nc3ccc(C(C)C)cc3)C2)c1C (stereo not drawn)	-2.33% (inactive)	–
CCc1ccc(NCc2ccc(OC)c(Cn3ccnc3)c2)cc1	0.244% (inactive)	–
CC(=O)Oc1cc2oc(=O)cc(C)c2cc1Cl	-1.43% (inactive)	–
CC(C)NS(=O)(=O)c1ccc2c(c1)NCC2	-1.5% (inactive)	–
NNC(=O)c1cc(-c2ccccc2)sc1N	-1.19% (inactive)	–
COc1ccc(C2CC(c3ccccc3)=NN2c2ccccc2)c(C(=O)O)c1OC (stereo not drawn)	-9.87% (inactive)	–
COc1cc(-c2csc(CCn3nc(C)cc3C)n2)cc(OC)c1OC	-1.1% (inactive)	–
Cc1ccc(CN2CCSc3ccc(C(=O)NCCCN4CCN(C)CC4)cc32)cc1	-4.31% (inactive)	–
COc1ccc2nc(N3CCCC3)[nH]c2c1	-7.05% (inactive)	–
Nc1cccc(C(=O)Nc2ccc3nc(-c4cccnc4)[nH]c3c2)c1	-4.09% (inactive)	–
CCN(CC)c1ccc(C2CC(=O)Nc3cc(OC)c(OC)cc32)cc1 (stereo not drawn)	-0.735% (inactive)	–
CN(C)S(=O)(=O)c1ccc(-c2cn3ccccc3n2)cc1	-0.3% (inactive)	–
COC(=O)Nc1ccc(S(=O)(=O)N2CCC(C(=O)N(C)C3CCCCC3)CC2)cc1	-4.36% (inactive)	–
CCN(CC)Cc1c(-c2ccccc2)[nH]c2ccc(C)cc2c1=O	-0.224% (inactive)	–
CCCn1cnc2cc(NCc3ccccc3O)ccc21	1.95% (inactive)	–
S=c1[nH]nc(-c2ccc(Cl)cc2)n1-c1ccc(Cl)cc1	-8.06% (inactive)	–
COc1ccc(N2CCN(C(=O)Cc3cccs3)CC2)cc1	-2.6% (inactive)	–
CCCCCC(=O)N/N=C/c1cc(Br)c(O)c(OC)c1	-8.81% (inactive)	–
COC(=O)[C@H](Cc1ccccc1)NC(=O)N1CCN(c2ccccc2)CC1	0.603% (inactive)	–
O=C(CNc1ccc2ccccc2c1)NNC1=NCCC1	-0.851% (inactive)	–
Cc1cc(C)nc(NN2C(=O)/C(=C/c3ccc(O)cc3)SC2=S)n1	-1.81% (inactive)	–
O=C(Nc1ccc2snnc2c1)N1CCN(c2ccccc2)CC1	-2.31% (inactive)	–
Cc1cccc(N2CCN(C(=O)C3CCCN(S(=O)(=O)c4cnc[nH]4)C3)CC2C)c1 (stereo not drawn)	-1.73% (inactive)	–
COc1ccc(/C=N/NC(=O)c2ccn[nH]2)cc1CSc1ccccn1	-0.553% (inactive)	–

SMILES	activity change, negative = inhibition	AC50
NNC(=O)c1cccc(COc2ccccc2Br)c1	2.34% (inactive)	–
COc1ccc(-c2nc(=S)[nH][nH]2)cc1	–	2.94 µM (active)
C(=C\c1nc2ccccc2[nH]1)/c1ccccc1	-1.61% (inactive)	–
COc1ccc(-c2n[nH]c(C)c2-c2ccccc2OC)c(O)c1	-3.28% (inactive)	–
NNC(=O)CCc1nc2ccc(O)cc2[nH]1	–	10.3 µM (active)
Cc1c(Cl)c(-c2n[nH]c(=S)n2-c2ccccc2)nn1C	-3.37% (inactive)	–
C=CCn1c(-c2cccc([N+](=O)[O-])c2)n[nH]c1=S	-6.54% (inactive)	–
Cc1cc(-c2nsc(=O)o2)c(S(C)(=O)=O)s1	-3.28% (inactive)	–
O=C(NNc1cccc(Cl)c1)c1cccnc1Cl	–	6.88 µM (active)
NNc1nc2ccc(F)cc2s1	2.12% (inactive)	–
Cc1ccc(S(=O)(=O)Nc2ccc(O)c(Sc3ncn[nH]3)c2)cc1	–	10.4 µM (active)
Cn1nc(-c2ccc(Cl)cc2)c2cc(C(=O)NCCCN3CCCC3)sc21	-0.462% (inactive)	–
COc1cc(C(=O)N/N=C/c2cccc(Oc3ccccc3)c2)ccc1O	-5.05% (inactive)	–
C/C(=N\Nc1nc2ccccc2[nH]1)c1ccc2c(c1)OCO2	-0.401% (inactive)	–
CN(C)c1ccc(NC(=O)Nc2ccc3snnc3c2)cc1	-3.85% (inactive)	–
COc1ccc(CC(=O)N2CCN=C2SCc2cccc([N+](=O)[O-])c2)cc1	-3.08% (inactive)	–
Nc1ccc(CCc2ccc(N)cc2)cc1	2.66% (inactive)	–
S=c1[nH]nc(-c2ccco2)n1Cc1ccccc1	-8.45% (inactive)	–
CCN(CC)c1ccc(/C=N/NC(=O)CC(C)C)cc1	-1.9% (inactive)	–
O=C(N/N=C\c1cccc(Cl)c1)c1ccc(Cn2cccn2)o1	-1.36% (inactive)	–
CNC(=O)c1cc(Nc2nnc(-c3ccc(O)cc3)c3ccccc23)ccc1OC	-3.44% (inactive)	–
COc1cccc(-c2noc(Cn3nc(C)c([N+](=O)[O-])c3C)n2)c1	-1.36% (inactive)	–
COc1ccc(N2C(=O)CSC2c2ccncc2)cc1 (stereo not drawn)	-0.02% (inactive)	–
O=C(O)c1ccc(CSc2nc3ccccc3o2)cc1	-3.53% (inactive)	–

SMILES	activity change, negative = inhibition	AC50
CN(C)c1ccc(NC(=O)CN2CCc3ccccc3C2)cc1	-5.48% (inactive)	–
CCn1c(-c2ccccc2O)n[nH]c1=S	-2.43% (inactive)	–
Cc1nc(C(F)(F)F)c(C(=O)O)cc1-c1nc(-c2ccccc2)cs1	-3.6% (inactive)	–
CN(C)c1ccc(NC(=O)CCn2c(=S)oc3ccccc32)cc1	-3.01% (inactive)	–
O=C(C1CCCC1)N1CCCC(Nc2ccccc2)C1 (stereo not drawn)	-1.5% (inactive)	–
COc1ccc(OC)c(CNc2ccc3c(c2)nc(C)n3C)c1	-7.25% (inactive)	–
O=C(CC1CCCC1)N1CCCC(Nc2ccc(F)cc2)C1 (stereo not drawn)	0.017% (inactive)	–
Cc1ccc2nc(C)cc(N/N=C/c3ccccc3O)c2c1	-1.87% (inactive)	–
Cc1cccc(/C=N/n2c(-c3ccccc3)n[nH]c2=S)c1O	-0.122% (inactive)	–
N/C(=N/O)c1ccccc1N1CCC(Cc2ccccc2)CC1	-3.88% (inactive)	–
O=C(C[n+]1ccccc1)N/N=C/c1ccc(O)cc1	–	6.56 µM (active)
Cc1ccc(-n2c(-c3ccc(Cl)cc3)n[nH]c2=S)c(C)c1	-6.19% (inactive)	–
COc1cc(/C=N/NC(=O)c2cccc(NC(=O)c3ccccc3)c2)ccc1O	-4.89% (inactive)	–
CC(=O)Nc1ccc(-c2csc(NNC(=O)c3ccccc3)n2)cc1	3.23% (inactive)	–
COc1cc(/C=N/Nc2ccccc2)ccc1O	-7.74% (inactive)	–
CC(C)c1ccc(NC2CCCN(C(=O)C3=NN(C)C(=O)CC3)C2)cc1 (stereo not drawn)	-5.77% (inactive)	–
O=C(NCC(c1cccnc1)N1CCN(c2ccc(F)cc2)CC1)c1ccco1 (stereo not drawn)	-1.53% (inactive)	–
CCn1c(-c2cc(OC)c(OC)c(OC)c2)n[nH]c1=S	-10.3% (inactive)	–
CC[C@@H](C)[C@H](NC(=O)Cc1c(C)c2cc3c(C)coc3c(C)c2oc1=O)C(=O)O	-7.97% (inactive)	–
Nc1cccc(-c2cn3cccnc3n2)c1	–	4.52 µM (active)
C=CCn1c(C(C)NC(=O)c2cccc(C)c2)n[nH]c1=S (stereo not drawn)	-5.54% (inactive)	–
COc1cc(/C=N/n2c(C)n[nH]c2=S)ccc1OCc1ccccc1	-10.1% (inactive)	–
